Compound activity from PubChem.
TRHR PAM – TRH receptor (human) allosteric enhancement; AID 493056; P34981; enhancement, % at 2 µM; 360,000 tested, 0.66% active; TRHR cells, fluo-8 calcium fluorescence, EC20 TRH enhancement; in the data active means enhancement above about 30%
Target sequence (P34981 whole entry, looked up): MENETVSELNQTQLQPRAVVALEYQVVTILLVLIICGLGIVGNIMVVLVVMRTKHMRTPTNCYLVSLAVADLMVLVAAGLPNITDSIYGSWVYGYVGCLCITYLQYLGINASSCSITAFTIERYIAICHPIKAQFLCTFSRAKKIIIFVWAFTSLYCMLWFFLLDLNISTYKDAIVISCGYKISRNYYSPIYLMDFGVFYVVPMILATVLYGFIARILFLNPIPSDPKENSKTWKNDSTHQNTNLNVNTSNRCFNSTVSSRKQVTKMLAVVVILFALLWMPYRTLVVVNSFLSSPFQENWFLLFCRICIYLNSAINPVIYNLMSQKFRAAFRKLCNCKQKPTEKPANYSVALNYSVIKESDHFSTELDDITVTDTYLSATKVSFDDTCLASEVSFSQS
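Enhancer read-out: after compound pinning and an initial kinetic agonist-mode read, an EC20 of TRH (10 nM final) was injected and fluo-8 calcium signal (Ex 480/Em 530) followed at 1 s/cycle for 100 cycles in TRHR-expressing cells.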
D1 PAM – human D1 dopamine receptor positive modulation; P21728; HEK293 TREx D1 cells, calcium flux, dopamine EC20 potentiation; potentiation, % at 10 µM; 360,000 tested, 0.036% active; AID 504651; in the data active means potentiation above about 30%
TRHR ag – activates the human TRH receptor; P34981; TRHR cells, calcium flux fluo-8, FDSS agonist mode; activation, % at 2 µM; 360,000 tested, 0.18% active; AID 493084
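Read-out: compound-evoked intracellular calcium rise in TRHR cells, fluo-8 dye, kinetic FDSS fluorescence at 1 s/cycle following a 10-cycle baseline. Cells cultured overnight before dye loading (30 min–1.5 h, RT).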
D1 agonist – activates the human D1 dopamine receptor; HEK293 T-REx D1 cells, calcium flux, agonist mode; activation, % at 2 µM; 360,000 tested, 1% active; AID 504660
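Tetracycline-induced HEK293 TREx D1 cells, force-coupled to calcium signalling, were dye-loaded with a no-wash calcium kit. Compound was pin-added after a 10 s baseline. Fluorescence was read kinetically at 1 cycle/s for 180 s, with calcium rises flagged as agonism.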
D1 antagonist – human D1 dopamine receptor antagonism | HEK293 TREx D1 cells, calcium flux, dopamine EC80; stronger effect = lower value | activity change, negative = inhibition, % at 10 µM | 360,000 tested, 3.2% active | AID 504652; in the data active means activity change below about -30%
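Tetracycline-induced HEK293 Trex D1 cells, force-coupled to calcium, dye-loaded; compounds added and read 180 s, then EC80 dopamine added and calcium flux tracked kinetically another 180 s.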
Of the large screens only hits and unclear results are named; the others gave an inactive call; ! = not active in a repeat. An excerpt weighted towards active compounds, which were near 4.6% of everything screened. Unless noted, no stated cut-off is given here; in the data, active means activation above about 30%; inactive means the rest.

CSc1nc(-c2ccc(Cl)cc2Cl)[nH]c(=O)c1C#N	none
CC(=O)N1CC(C)Sc2ccc(S(=O)(=O)NCc3ccc(F)cc3)cc21 (configuration not stated)	D1 antagonist -37.3
Cc1ccc(NC2=NC3(CCCC3)N=C(N)N2)c(C)c1	D1 antagonist -37
CCOC(=O)c1ccc(Nc2nc3ccccc3nc2NS(=O)(=O)c2ccc(Cl)cc2)cc1	D1 antagonist -40
Cc1cccc(C(=O)NNC(=O)c2c(O)c3ccccc3n(C)c2=O)c1	TRHR PAM 37
C(=N\N1CCN(Cc2ccccc2)CC1)/c1ccc(-c2ccccc2)cc1	none (no result: D1 antagonist)
COc1cc(C)nc(NS(=O)(=O)c2ccccc2)n1	D1 antagonist -37
COC(=O)c1ccccc1NC(=O)c1cc(=O)c2ccc(C)c(C)c2o1	none
Cc1ccccc1Cn1ccc(NC(=O)c2cnn3c(C(F)(F)F)cc(-c4ccco4)nc23)n1	D1 antagonist -57
Cc1ccsc1CCN1C(=O)N(c2ccccc2)C(=O)C1CC(=O)Nc1ccc(F)cc1 (configuration not stated)	none
O=[N+]([O-])/C(=C\Nc1ccccc1)S(=O)(=O)c1ccccc1	D1 antagonist -88
Cc1ccc(NC(=O)[C@@H](c2ccccc2)N2Cc3ccccc3C2=O)cc1F	none
CCSc1ncc(Cl)c(C(=O)N(Cc2ccccc2Cl)C2CCS(=O)(=O)C2)n1 (configuration not stated)	none
COc1cc(CNCCc2ccccc2)cc(Br)c1OCC(=O)Nc1ccccc1C	D1 agonist 51
CCOc1ccc(C(=O)Nc2ccc3oc(-c4cccc5ccccc45)nc3c2)cc1	none
O=C(C1CC1)N1CCc2cc(Br)cc(S(=O)(=O)NCc3ccco3)c21	D1 antagonist -31
CCCn1c(=O)c(C(=O)Nc2cccc(C)n2)c(O)c2ccccc21	none
COc1ccc(N=CC2=C(O)CC(C)(C)CC2=O)cc1	TRHR PAM 38
CCC(=O)N1CCc2cc(S(=O)(=O)NC(C(=O)NCCc3ccc(OC)c(OC)c3)C(C)C)ccc21 (configuration not stated)	none
O=C1CC(N2CCN(c3cccc(C(F)(F)F)c3)CC2)C(=O)N1c1ccccc1F (configuration not stated)	none
Cc1ccc(OCC(=O)c2cc(C)n(CC(F)(F)F)c2C)c([N+](=O)[O-])n1	none
O=C(CN(c1ccccn1)S(=O)(=O)c1ccccc1)Nc1ccccc1	TRHR PAM 39
Cc1ccc(N(Cc2ccccc2)C(=O)Cc2ccc(S(=O)(=O)N3CCOCC3)s2)cc1	none
Cc1nc2ccc(S(=O)(=O)N3CCN(S(=O)(=O)c4c(F)cccc4F)CC3)cc2s1	none
O=C(Nc1ccc2oc(-c3ccncc3)nc2c1)c1ccccc1Cl	D1 antagonist -71
Cc1ccc(OCC(=O)c2cc(C)n(Cc3cccs3)c2C)c([N+](=O)[O-])n1	TRHR PAM 39
COCc1cc(C)nc(SCC(=O)Nc2ccc3c(c2)OCCO3)c1C#N	D1 antagonist -30.7
CN1CCN(S(=O)(=O)c2cc([N+](=O)[O-])ccc2N/N=C/c2ccc(Cl)cc2)CC1	none
Cn1nnnc1Sc1ncnc2scc(I)c12	none
O=C(/C=C/c1ccc(N2CCC(c3ccccc3)=N2)cc1)c1ccccc1	TRHR ag 57, D1 agonist 138
CC(=O)N1CCC(N(C(=O)Nc2ccc(C)c(F)c2)C(C)C)CC1	D1 antagonist -48
Cc1ccc(NC(=O)NCc2cccnc2)cc1C	none
Cc1ccc(C)c(N2CCN(C(=O)CCNS(=O)(=O)c3ccc4c(c3)oc(=O)n4C)CC2)c1	D1 antagonist -35
COC1=CC(=Cc2c(N)n3nc(CC(=O)N4CCCCC4)sc3nc2=O)C=C(OC)C1=O	TRHR ag 138, D1 agonist 62
COc1cccc2c1C(=O)c1c(O)c3c(c(O)c1C2=O)C[C@](O)(C(C)=O)C[C@H]3O[C@@H]1C[C@@H](N)[C@@H](O)[C@@H](C)O1	D1 antagonist -35
O=C(COc1cccc(C(F)(F)F)c1)Nc1cccnc1	D1 antagonist -31
COCCn1c(SCC(=O)c2ccc(F)cc2)nc2cc(C(=O)NC3CCCC3)ccc2c1=O	none
CN(CCc1nc2ccc(Cl)cc2[nH]1)Cc1nc(CC2CC2)no1	TRHR PAM 35
CCNc1ccc(-c2nc(-c3ccccn3)no2)cc1[N+](=O)[O-]	none
Cc1ccc(C)c(N2CCN(CCCNC(=O)CCC(=O)N3CCOc4ccc(Cl)cc43)CC2)c1	none
COc1ccc(NC(=O)Cc2csc(COc3cccc(C)c3)n2)cc1OC	none
CC1=C(C(=O)Nc2ccc(C)cc2C)C(c2ccc(C(=O)O)cc2)n2nc(SCc3ccccc3)nc2N1 (configuration not stated)	D1 antagonist -59
Cc1ccc(-c2ccc(SCC(=O)NCC3CCCO3)nn2)cc1 (configuration not stated)	D1 antagonist -34
CCOC(=O)C1CCCN(c2ncnc3c2cnn3-c2ccc(C)c(Cl)c2)C1 (configuration not stated)	D1 antagonist -34
CN(c1cccc(NC(=O)CN(c2ccc(Cl)c(Cl)c2)S(=O)(=O)c2ccccc2)c1)S(C)(=O)=O	none
COc1ccc(CN2CC(=O)N(c3ccc(C)c(C)c3)C2=S)cc1OC	D1 antagonist -36
O=C(CSc1nnc(CNc2ccccc2)o1)N1CCN(C(=O)c2ccco2)CC1	D1 antagonist -38
C/C(=N\NC(=O)CSCc1ccc([N+](=O)[O-])cc1)c1ccccc1O	D1 antagonist -86.7
Cc1cccc2sc(N(CCCN(C)C)C(=O)CCc3ccccc3)nc12	none
CCCCN(CCCNC(=O)C1CCN(S(=O)(=O)N2CCOCC2)CC1)c1ccccc1	D1 antagonist -35.2
CC(=O)Nc1cccc(NC(=O)c2ccc(COc3ccccc3)cc2)c1	D1 agonist 36 (no result: D1 PAM)
O=C1CSC2(C(=O)N(Cc3ccccc3F)c3ccccc32)N1c1cccc(C(F)(F)F)c1 (configuration not stated)	none
Cc1nn(CC(=O)NCCN2CCCCCC2)c(=O)c2nn(-c3ccccc3)c(C)c12	none
O=C1c2cccnc2Nc2ccccc2N1CCCF	D1 antagonist -32.8
COc1ccc(OC)c(C(=O)c2c(N)c(-c3nc(-c4ccc(C)c(C)c4)cs3)c3ccccn23)c1	none
O=C1Nc2cc(C(=O)N3CCOCC3)ccc2SC1N1CCOCC1 (configuration not stated)	none
CN(C)S(=O)(=O)c1ccc2nc(NC(=O)c3cccnc3)sc2c1	none
CC(C)c1ccc(NC(=O)CCCN2C(=S)NC(C)(C)CC2C)cc1 (configuration not stated)	D1 antagonist -33
O=[N+]([O-])c1ccc(-c2cn3nc(-c4ccccc4)c(-c4ccccc4)nc3n2)cc1	none
CCCCNC(=O)c1c(-c2ccccc2)c(-c2ccccc2)nn(C)c1=O	none
COc1ccc(C)cc1NC(=O)CSc1ccc(-c2ccco2)nn1	D1 PAM 42
Cc1cccc(C(=O)NC(=S)Nc2ccc(S(=O)(=O)N3CCN(C)CC3)cc2)c1	none
COC(=O)c1ccccc1NC(=O)c1ccc2nc(Cc3ccccc3)oc2c1	none
